Data: the supplement of paper PMC10849652
About 8,800 targets were measured; listed, in parts, are those with a hit and a random draw of the rest. About 0.5% of all pairs of compound and target were hits.

Key:
Experiment in all cases: log2 fold change, soluble protein after heating vs DMSO (PISA); higher = thermal stabilisation; K562 lysate, 10 uM; active = over 0.2 and 3.5 SD of the protein, either way, in both replicates (recomputed)
[1] = compound: NCC(=O)Nc1ccc(-n2nc(C(F)(F)F)cc2-c2ccc3c(ccc4ccccc43)c2)cc1
Summary of the method: (§1)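 Values give the log-two fold change in thermal stability against solvent controls, from duplicates. Crude K562 extract at 1 mg/mL protein, made by dounce homogenisation in PBS pH 7.4 with 1 mM MgCl2, was treated with 10 μM compound for 30 min. After 3 min heating across 48°C-58°C, aliquots were pooled, adjusted to 0.5% NP-40 at 4°C and centrifuged at 21,000xg for 90 min. The supernatant was measured by TMTpro 16plex LC-MS/MS with channel sums equalised.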

vorinostat = compound: O=C(CCCCCCC(=O)Nc1ccccc1)NO [vorinostat]
Summary of the method: as §1

silmitasertib = compound: O=C(O)c1ccc2c(c1)nc(Nc1cccc(Cl)c1)c1ccncc12 [silmitasertib]
Summary of the method: as §1

[2] = compound: O=C1NC(=O)C(c2cnc3ccccn23)=C1c1cn2c3c(cc(F)cc13)CN(C(=O)N1CCCCC1)CC2
Summary of the method: as §1

entospletinib = compound: c1cn2cc(-c3ccc4cn[nH]c4c3)nc(Nc3ccc(N4CCOCC4)cc3)c2n1 [entospletinib]
Summary of the method: as §1

Measured: log2 fold change

TBC1D2B (UniProt Q9UPU7)
active: vorinostat -0.249
inactive: [1] -0.007 | silmitasertib 0.049 | [2] -0.047 | entospletinib -0.061

TCAF2 (UniProt A6NFQ2)
inactive: [1] 0.019 | silmitasertib 0 | [2] 0 | entospletinib -0.01
active: vorinostat -0.27

TFAP4 (UniProt Q01664)
inactive: [1] 0.005 | vorinostat 0.051 | silmitasertib -0.196 | [2] 0.01 | entospletinib -0.086

TBC1D23 (UniProt Q9NUY8)
inactive: [1] 0.031 | silmitasertib -0.023 | [2] -0.001 | entospletinib 0
active: vorinostat -0.252

TTK (UniProt P33981)
inactive: [1] -0.009 | vorinostat -0.183 | silmitasertib 0.004 | [2] -0.03 | entospletinib -0.039

TUBE1 (UniProt Q9UJT0)
inactive: [1] 0.024 | silmitasertib -0.049 | [2] -0.036 | entospletinib -0.027
active: vorinostat -0.264

TK1 (UniProt P04183)
inactive: [1] 0.04 | vorinostat -0.028 | silmitasertib -0.001 | [2] 0.014 | entospletinib 0.035

TTLL12 (UniProt Q14166)
active: vorinostat -0.426
inactive: [1] -0.021 | silmitasertib 0.092 | [2] 0.02 | entospletinib 0.049

TUBB2A (UniProt Q13885)
active: vorinostat -0.759
inactive: [1] 0.034 | silmitasertib 0.016 | [2] -0.004 | entospletinib -0.012

TPST2 (UniProt O60704)
inactive: [1] 0.045 | vorinostat 0.132 | silmitasertib -0.03 | [2] -0.048 | entospletinib 0.016

TUBA4A (UniProt P68366)
active: vorinostat -0.736
inactive: [1] 0.066 | silmitasertib 0.077 | [2] 0.051 | entospletinib -0.045

TFIP11 (UniProt Q9UBB9)
inactive: [1] -0.001 | vorinostat -0.06 | silmitasertib 0.013 | [2] 0.001 | entospletinib 0.067

TCF3 (UniProt X6REB3)
inactive: [1] -0.257

TRAPPC6A isoform 2 (UniProt O75865)
inactive: [1] -0.048 | vorinostat -0.038 | silmitasertib 0.013 | [2] -0.002 | entospletinib -0.157

UBR4 (UniProt Q5T4S7)
inactive: [1] 0 | vorinostat -0.14 | silmitasertib 0.027 | [2] -0.008 | entospletinib 0.009

TBC1D20 isoform 3 (UniProt Q96BZ9)
inactive: [1] -0.118 | vorinostat 0.088 | silmitasertib -0.013 | [2] 0.058 | entospletinib 0.02

TRADD (UniProt Q15628)
inactive: [1] 0.034 | vorinostat -0.284 | silmitasertib 0.021 | [2] -0.029 | entospletinib 0.059

TUBB3 (UniProt Q13509)
inactive: [1] -0.012 | silmitasertib 0.04 | [2] 0.006 | entospletinib -0.002
active: vorinostat -0.688

TNIK isoform 4 (UniProt Q9UKE5)
inactive: [1] -0.019 | vorinostat -0.135 | silmitasertib 0.004 | [2] -0.114 | entospletinib 0.208

TTC37 (UniProt Q6PGP7)
Chain of UniProt Q6PGP7 (Q6PGP7 whole entry, looked up): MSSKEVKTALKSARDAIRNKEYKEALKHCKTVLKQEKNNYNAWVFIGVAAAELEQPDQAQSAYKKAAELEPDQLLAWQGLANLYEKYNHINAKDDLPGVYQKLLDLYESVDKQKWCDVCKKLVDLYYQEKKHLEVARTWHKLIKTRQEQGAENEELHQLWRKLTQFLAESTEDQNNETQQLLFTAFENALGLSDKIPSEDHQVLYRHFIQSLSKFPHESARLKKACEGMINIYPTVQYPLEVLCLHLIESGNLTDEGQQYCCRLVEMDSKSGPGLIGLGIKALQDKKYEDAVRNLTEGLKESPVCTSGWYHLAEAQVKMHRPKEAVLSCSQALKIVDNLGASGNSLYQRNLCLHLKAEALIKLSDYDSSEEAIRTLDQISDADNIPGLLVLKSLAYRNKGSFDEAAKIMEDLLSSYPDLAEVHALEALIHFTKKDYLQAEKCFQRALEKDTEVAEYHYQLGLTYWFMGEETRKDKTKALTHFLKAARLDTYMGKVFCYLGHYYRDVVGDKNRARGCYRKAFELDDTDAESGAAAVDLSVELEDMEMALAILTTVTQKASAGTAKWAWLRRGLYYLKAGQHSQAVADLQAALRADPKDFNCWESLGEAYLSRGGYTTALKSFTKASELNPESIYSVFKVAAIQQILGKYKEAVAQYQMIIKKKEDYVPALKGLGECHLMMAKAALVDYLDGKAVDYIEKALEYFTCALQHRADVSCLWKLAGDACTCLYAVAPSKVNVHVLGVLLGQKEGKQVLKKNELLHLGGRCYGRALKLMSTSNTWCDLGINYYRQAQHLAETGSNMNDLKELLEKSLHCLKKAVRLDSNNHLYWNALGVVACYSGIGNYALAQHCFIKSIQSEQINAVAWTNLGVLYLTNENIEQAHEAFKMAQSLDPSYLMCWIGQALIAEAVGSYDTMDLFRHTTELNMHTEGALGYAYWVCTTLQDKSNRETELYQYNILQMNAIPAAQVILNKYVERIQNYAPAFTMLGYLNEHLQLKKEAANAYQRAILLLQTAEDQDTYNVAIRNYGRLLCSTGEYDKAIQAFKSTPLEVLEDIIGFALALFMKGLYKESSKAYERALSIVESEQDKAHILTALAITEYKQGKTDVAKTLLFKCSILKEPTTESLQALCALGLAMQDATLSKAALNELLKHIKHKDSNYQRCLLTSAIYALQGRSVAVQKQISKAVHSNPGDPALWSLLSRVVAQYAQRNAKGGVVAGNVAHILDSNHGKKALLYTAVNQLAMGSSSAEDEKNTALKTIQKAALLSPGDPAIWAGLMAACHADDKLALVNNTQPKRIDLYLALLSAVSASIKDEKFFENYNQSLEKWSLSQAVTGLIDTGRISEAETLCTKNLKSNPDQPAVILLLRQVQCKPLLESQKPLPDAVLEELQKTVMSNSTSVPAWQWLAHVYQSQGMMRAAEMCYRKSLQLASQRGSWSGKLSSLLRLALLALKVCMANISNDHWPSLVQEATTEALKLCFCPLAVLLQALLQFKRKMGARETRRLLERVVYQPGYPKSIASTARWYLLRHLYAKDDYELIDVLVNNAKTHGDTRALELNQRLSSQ
inactive: [1] 0.136 | vorinostat 0.153 | silmitasertib 0.03 | [2] 0.046

UBAP2 (UniProt Q5T6F2)
inactive: [1] 0.031 | vorinostat 0.03 | silmitasertib -0.007 | [2] 0 | entospletinib -0.013

TRIM33 (UniProt H0Y612)
inactive: [1] -0.039 | silmitasertib 0.061 | [2] 0.03 | entospletinib 0.084
active: vorinostat -0.335

TMC1 (UniProt Q8TDI8)
inactive: [1] 0.015 | vorinostat -0.121 | silmitasertib 0.02 | [2] -0.337 | entospletinib 0.012

TUBA1C (UniProt Q9BQE3)
Chain of UniProt Q9BQE3 (Q9BQE3 whole entry, looked up): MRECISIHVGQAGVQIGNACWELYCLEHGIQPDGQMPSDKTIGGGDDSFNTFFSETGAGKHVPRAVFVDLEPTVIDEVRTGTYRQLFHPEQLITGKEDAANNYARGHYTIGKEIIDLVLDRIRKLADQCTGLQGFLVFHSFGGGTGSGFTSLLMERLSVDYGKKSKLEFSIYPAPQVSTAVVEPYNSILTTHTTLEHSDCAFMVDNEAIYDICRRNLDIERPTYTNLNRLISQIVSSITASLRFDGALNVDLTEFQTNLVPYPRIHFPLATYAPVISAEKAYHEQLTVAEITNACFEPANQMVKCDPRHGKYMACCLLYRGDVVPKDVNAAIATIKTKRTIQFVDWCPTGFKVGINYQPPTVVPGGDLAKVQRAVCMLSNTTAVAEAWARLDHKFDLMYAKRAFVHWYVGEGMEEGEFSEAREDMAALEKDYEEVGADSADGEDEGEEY
active: vorinostat -0.256
inactive: [1] 0.019 | silmitasertib 0.013 | [2] 0.006 | entospletinib -0.014

TPM4 (UniProt P67936)
Chain of UniProt P67936 (P67936 whole entry, looked up): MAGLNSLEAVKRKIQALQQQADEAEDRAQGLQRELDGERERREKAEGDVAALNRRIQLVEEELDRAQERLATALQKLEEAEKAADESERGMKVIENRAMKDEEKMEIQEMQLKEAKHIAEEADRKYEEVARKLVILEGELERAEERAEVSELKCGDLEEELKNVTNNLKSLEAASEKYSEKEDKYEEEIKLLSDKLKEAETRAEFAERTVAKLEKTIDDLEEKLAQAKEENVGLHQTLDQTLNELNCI
inactive: [1] -0.001 | vorinostat 0.166 | silmitasertib -0.018 | [2] -0.023 | entospletinib 0.048

TPP2 (UniProt P29144)
inactive: [1] -0.015 | vorinostat -0.121 | silmitasertib 0.02 | [2] -0.011 | entospletinib 0.003

TRAPPC9 isoform 2 (UniProt Q96Q05)
active: vorinostat -0.375
inactive: [1] 0.005 | silmitasertib 0.046 | [2] 0 | entospletinib -0.049

UBE2H (UniProt P62256)
inactive: [1] 0.023 | vorinostat 0.093 | silmitasertib -0.003 | [2] -0.003 | entospletinib -0.012

TJP1 (UniProt G3V1L9)
active: vorinostat -0.484
inactive: [1] -0.044 | silmitasertib -0.061 | [2] 0.127

TUBGCP2 isoform 4 (UniProt Q9BSJ2)
inactive: [1] 0.03 | silmitasertib 0.051 | [2] 0.046 | entospletinib 0.042
active: vorinostat -0.32

TRMT12 (UniProt Q53H54)
inactive: [1] 0.045 | silmitasertib -0.039 | [2] -0.043 | entospletinib -0.125
active: vorinostat -0.35

TOPBP1 (UniProt Q92547)
inactive: [1] 0.032 | silmitasertib 0.019 | [2] -0.074 | entospletinib 0.028
active: vorinostat -0.387

TMEM97 (UniProt Q5BJF2)
inactive: [1] -0.016 | vorinostat 0.152 | silmitasertib -0.039 | [2] 0.071 | entospletinib 0.004

TTI1 (UniProt O43156)
active: vorinostat -0.452
inactive: [1] -0.037 | silmitasertib 0.089 | [2] -0.019 | entospletinib -0.017

TCF12 isoform 3 (UniProt Q99081)
active: vorinostat -0.263
inactive: [1] -0.016 | silmitasertib -0.024 | [2] -0.004 | entospletinib 0.006

TPX2 (UniProt Q9ULW0)
active: vorinostat -0.498
inactive: [1] 0.003 | silmitasertib -0.04 | [2] 0.009 | entospletinib 0.015

TPM3 isoform 3 (UniProt P06753)
Chain of UniProt P06753 (P06753 whole entry, looked up): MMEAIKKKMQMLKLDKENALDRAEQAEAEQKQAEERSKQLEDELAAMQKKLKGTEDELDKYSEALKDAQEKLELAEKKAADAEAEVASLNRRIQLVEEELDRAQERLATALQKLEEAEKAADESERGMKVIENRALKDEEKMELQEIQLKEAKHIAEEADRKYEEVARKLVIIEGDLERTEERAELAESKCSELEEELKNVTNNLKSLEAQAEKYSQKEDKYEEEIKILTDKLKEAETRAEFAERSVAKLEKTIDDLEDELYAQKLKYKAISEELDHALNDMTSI
inactive: [1] -0.111 | vorinostat 0.048 | silmitasertib -0.047 | [2] -0.15 | entospletinib -0.024

TUBA3C (UniProt P0DPH7)
inactive: [1] 0 | silmitasertib 0.017 | [2] -0.008 | entospletinib -0.007
active: vorinostat -0.913

TMEM199 (UniProt Q8N511)
Chain of UniProt Q8N511 (Q8N511 whole entry, looked up): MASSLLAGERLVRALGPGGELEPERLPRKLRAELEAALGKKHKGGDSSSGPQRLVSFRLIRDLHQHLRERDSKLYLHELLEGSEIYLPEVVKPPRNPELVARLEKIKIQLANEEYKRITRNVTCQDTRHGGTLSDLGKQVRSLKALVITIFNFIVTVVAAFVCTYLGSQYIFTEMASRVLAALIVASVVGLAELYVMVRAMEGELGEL
inactive: [1] 0.021 | vorinostat 0.13 | silmitasertib -0.017 | [2] -0.005 | entospletinib 0.008

TSPAN13 (UniProt O95857)
inactive: [1] -0.024 | vorinostat 0.104 | silmitasertib -0.008 | [2] 0.008 | entospletinib -0.015

UCHL5 (UniProt Q5LJA9)
inactive: [1] -0.017 | silmitasertib 0.004 | [2] -0.086 | entospletinib -0.011
active: vorinostat -0.361

TDRD3 isoform 3 (UniProt Q9H7E2)
Chain of UniProt Q9H7E2 (Q9H7E2 whole entry, looked up): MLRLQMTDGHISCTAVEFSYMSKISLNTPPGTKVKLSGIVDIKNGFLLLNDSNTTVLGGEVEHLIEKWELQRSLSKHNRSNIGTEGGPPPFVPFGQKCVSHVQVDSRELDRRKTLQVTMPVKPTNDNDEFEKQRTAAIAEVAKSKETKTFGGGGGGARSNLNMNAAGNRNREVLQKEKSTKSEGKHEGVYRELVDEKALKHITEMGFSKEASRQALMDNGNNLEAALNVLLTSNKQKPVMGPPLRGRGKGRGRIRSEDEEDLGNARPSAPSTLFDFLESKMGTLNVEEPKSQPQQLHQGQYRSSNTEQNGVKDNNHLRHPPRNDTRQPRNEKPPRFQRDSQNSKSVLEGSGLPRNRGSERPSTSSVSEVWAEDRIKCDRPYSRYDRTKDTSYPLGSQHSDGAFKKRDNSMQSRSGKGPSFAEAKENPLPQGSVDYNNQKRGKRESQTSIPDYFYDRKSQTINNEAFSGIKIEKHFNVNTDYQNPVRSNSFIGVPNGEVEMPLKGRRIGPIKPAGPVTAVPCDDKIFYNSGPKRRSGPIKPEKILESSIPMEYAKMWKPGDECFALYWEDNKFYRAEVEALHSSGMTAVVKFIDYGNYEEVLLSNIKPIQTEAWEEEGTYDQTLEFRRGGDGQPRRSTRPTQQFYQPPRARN
inactive: [1] 0.23 | vorinostat -0.016 | silmitasertib -0.03 | [2] 0.008 | entospletinib -0.041

TRIM23 (UniProt P36406)
inactive: [1] 0.064 | vorinostat 0.073 | silmitasertib -0.03 | [2] -0.02 | entospletinib -0.032

UBE4A isoform 2 (UniProt Q14139)
Chain of UniProt Q14139 (Q14139 whole entry, looked up): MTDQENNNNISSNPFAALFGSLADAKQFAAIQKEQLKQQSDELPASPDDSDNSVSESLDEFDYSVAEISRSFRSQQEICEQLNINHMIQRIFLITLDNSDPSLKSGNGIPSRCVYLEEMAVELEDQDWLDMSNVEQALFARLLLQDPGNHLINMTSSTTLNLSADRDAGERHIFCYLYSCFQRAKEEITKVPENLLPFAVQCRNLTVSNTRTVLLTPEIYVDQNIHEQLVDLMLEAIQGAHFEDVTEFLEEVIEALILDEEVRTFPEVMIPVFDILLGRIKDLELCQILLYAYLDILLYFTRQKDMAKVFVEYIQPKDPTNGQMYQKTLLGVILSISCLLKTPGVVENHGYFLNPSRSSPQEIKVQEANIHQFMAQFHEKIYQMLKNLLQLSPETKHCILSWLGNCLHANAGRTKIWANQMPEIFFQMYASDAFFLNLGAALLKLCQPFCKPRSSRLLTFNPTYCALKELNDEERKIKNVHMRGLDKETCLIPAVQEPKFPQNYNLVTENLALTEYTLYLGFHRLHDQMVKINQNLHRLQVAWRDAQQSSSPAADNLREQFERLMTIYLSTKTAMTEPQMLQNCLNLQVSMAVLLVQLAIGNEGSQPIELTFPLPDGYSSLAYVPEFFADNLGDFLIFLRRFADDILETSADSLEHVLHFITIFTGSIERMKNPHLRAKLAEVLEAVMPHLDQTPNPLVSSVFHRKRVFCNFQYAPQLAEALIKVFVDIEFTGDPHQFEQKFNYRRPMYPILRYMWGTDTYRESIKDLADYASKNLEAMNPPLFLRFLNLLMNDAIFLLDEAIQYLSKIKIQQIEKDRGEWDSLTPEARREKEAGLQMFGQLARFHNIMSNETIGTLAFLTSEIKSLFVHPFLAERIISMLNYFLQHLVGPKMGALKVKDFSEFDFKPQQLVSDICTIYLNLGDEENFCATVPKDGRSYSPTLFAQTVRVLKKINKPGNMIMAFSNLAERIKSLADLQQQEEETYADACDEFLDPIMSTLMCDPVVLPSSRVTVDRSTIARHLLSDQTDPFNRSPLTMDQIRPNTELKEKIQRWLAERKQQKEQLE
active: vorinostat -0.257
inactive: [1] 0.007 | silmitasertib 0.019 | [2] 0.029 | entospletinib 0.026

TXNRD2 (UniProt Q9NNW7)
inactive: [1] -0.016 | vorinostat 0.125 | silmitasertib -0.025 | [2] 0.029 | entospletinib 0.023

TLE3 isoform 4 (UniProt Q04726)
inactive: [1] 0.011 | vorinostat 0.047 | silmitasertib -0.052 | [2] -0.018 | entospletinib -0.009

UBR5 (UniProt O95071)
inactive: [1] 0.009 | silmitasertib 0.011 | [2] -0.011 | entospletinib -0.006
active: vorinostat -0.234

UBR3 isoform 4 (UniProt Q6ZT12)
active: vorinostat -0.43
inactive: [1] -0.011 | silmitasertib 0.023 | [2] -0.005 | entospletinib -0.003

TPP2 (UniProt Q5VZU9)
inactive: [1] -0.125 | vorinostat -0.173 | silmitasertib 0.044 | [2] 0.002 | entospletinib 0.109

TUBB4A (UniProt M0QYM7)
inactive: [1] 0.128 | vorinostat -0.431 | silmitasertib 0.01 | [2] -0.062 | entospletinib 0.032

TXNIP (UniProt Q9H3M7)
inactive: [1] -0.076 | silmitasertib 0.04 | [2] -0.051 | entospletinib 0.024
active: vorinostat -0.399

UBL4A (UniProt P11441)
inactive: [1] -0.036 | vorinostat -0.016 | silmitasertib 0.04 | [2] 0.007 | entospletinib -0.011

UBE3C (UniProt Q15386)
inactive: [1] -0.009 | silmitasertib -0.001 | [2] 0 | entospletinib 0.05
active: vorinostat -0.479

TUBA1B (UniProt P68363)
Chain of UniProt P68363 (P68363 whole entry, looked up): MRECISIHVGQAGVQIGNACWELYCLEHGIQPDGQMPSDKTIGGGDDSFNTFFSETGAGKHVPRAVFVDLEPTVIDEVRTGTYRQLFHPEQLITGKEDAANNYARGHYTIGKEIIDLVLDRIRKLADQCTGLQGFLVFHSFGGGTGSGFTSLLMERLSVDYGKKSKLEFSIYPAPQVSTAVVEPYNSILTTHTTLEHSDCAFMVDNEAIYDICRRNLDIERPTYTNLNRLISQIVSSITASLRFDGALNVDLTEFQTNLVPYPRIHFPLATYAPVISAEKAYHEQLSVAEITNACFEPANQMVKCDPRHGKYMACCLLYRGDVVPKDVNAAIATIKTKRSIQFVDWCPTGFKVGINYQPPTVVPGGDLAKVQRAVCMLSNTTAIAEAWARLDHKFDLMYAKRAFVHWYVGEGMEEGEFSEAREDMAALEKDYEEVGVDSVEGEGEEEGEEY
active: vorinostat -0.66
inactive: [1] -0.005 | silmitasertib 0.018 | [2] 0.026 | entospletinib 0.01
